ALDH1A1 inh = blocks purified human ALDH1A1 activity. P00352. Purified ALDH1A1, NADH fluorescence, propionaldehyde substrate. Potency, µM (top dose mostly 75.3 µM), inactives show at the top dose activity, negative = inhibition, most hits filed as inhibitors. actives 7.3% (n = 220,000). AID 1030;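 also: potency is read from the fitted curve at half-maximal effect; plate controls were no enzyme wells and a reference inhibitor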
HPGD block = inhibitors of human 15-hydroxyprostaglandin dehydrogenase (HPGD); actives 4.3% (n = 150,000); purified HPGD, NADH fluorescence kinetic, PGE2 substrate; Potency, µM, inactives show top-dose activity change, negative = inhibition, most hits filed as inhibitors; P15428; AID 894; also: potency is read from the fitted curve at half-maximal effect
Target sequence (P15428 whole entry, looked up): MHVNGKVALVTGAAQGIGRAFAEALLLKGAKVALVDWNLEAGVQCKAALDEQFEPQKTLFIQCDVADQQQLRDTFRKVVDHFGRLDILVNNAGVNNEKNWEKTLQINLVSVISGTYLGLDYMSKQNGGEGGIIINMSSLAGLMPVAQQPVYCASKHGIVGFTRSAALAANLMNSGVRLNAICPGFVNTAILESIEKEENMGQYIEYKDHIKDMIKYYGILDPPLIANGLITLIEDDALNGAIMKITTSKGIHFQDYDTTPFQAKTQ
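NADH formation kinetics: reaction with 30 uM PGE2 and 1 mM NAD+ (final), 20 nM enzyme, Tris-HCl pH 8 with Tween 20, after 15 min compound preincubation at room temperature. Fluorescence change, last versus first of five reads.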
IMPase cell inh = membrane-permeable compound that blocks inositol monophosphatase; AID 901; 120,000 tested, under 10 active; inhibition (IP1 accumulation), % at 46.1 µM; CHO-M1 cells, IP1 accumulation, HTRF TR-FRET ratio; active = well fitted curve in the direction sought with a large enough effect in the signal ratio, not every such curve was filed as active; inconclusive = small, poorly fitted or top-dose-only effect, or a change in a side signal; inactive = no such curve, though single readings can be large or run the other way; the % refers to the signal ratio;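 also: cells stimulated with carbachol in lithium chloride buffer; plate controls were DMSO basal wells for no effect and reference inhibitor wells for full effect; higher means more IMPase inhibition seen as more IP1 and lower FRET ratio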
Target sequence (P97697 whole entry, looked up): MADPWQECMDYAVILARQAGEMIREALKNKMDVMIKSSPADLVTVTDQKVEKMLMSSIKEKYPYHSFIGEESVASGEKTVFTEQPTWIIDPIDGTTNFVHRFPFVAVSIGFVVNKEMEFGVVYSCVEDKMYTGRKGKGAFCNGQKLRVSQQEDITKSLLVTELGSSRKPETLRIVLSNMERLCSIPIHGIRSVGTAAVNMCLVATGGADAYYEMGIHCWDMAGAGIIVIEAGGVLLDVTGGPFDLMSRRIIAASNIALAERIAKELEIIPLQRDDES
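CHO-M1, 2000 cells/well, cultured 16–30 h; cpd up to 46 uM; carbachol (50 uM solution, stimulation buffer w/ 50 mM LiCl, pH 7.4), 30 min 37C; IP-One TR-FRET, 10 min RT; Ex 320/Em 665, 620; Hill-fit AC50.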
Active calls of the source: *; ? = inconclusive; . = no result given; [ ] = remark or other dose. In the library only some 9% were active in any assay of this set; here they are far more common. Unless noted, calls follow the shape of the dose curve; as a rule, active = well fitted inhibition curve with a large enough effect (not every such curve was filed as active); inconclusive = small, poorly fitted or top-dose-only effect, or another doubt; inactive = no such curve, though single readings can be large or run the other way. Unless noted, % is scaled to controls: 0 for no effect and ±100 for the full control effect.

SMILES | ALDH1A1 inh | HPGD block | IMPase cell inh
COc1ccccc1NC(=S)N(Cc1ccco1)Cc1cc2cccc(C)c2[nH]c1=O | -15.7% | -8.6% | .
CCCc1nc2ccccc2n1CCc1ccccc1 | -1.4% | -10.6% | .
COc1ccc(Oc2ncc3ncc(=O)n(Cc4cccc(OC)c4)c3n2)cc1 | -5.2% | 17.8µM* | .
COC(=O)c1ccc(CNC(=O)CSc2nnc(COc3ccccc3)n2C)o1 | -2.6% | -0.8% | 1.3
COCCn1c(=S)[nH]c2cc(C(=O)NC(C)C)ccc2c1=O | 0.178µM* | -11.7% | 2.2
COCCNc1nc(-c2cc(C)n(CCc3ccc(OC)cc3)c2C)cs1 | 10µM* | . | .
CCOC(=O)C1=C(C)NC(=O)NC1c1ccc(N(CC)CC)cc1 (stereo not given) | 6.9% | -0.6% | 12.1
Cc1[nH]c2c(C)ccc(C)c2c1CC(=O)O | 3.4%[13.5 µM] | -2.2% | .
Oc1ccc(CNc2ccc(F)cc2)c2cccnc12 | 8.91µM* | -18.2% | -6.8
COc1ccccc1N1C(=O)CC(Nc2ccc(N3CCOCC3)cc2)C1=O (stereo not given) | ? | -8.4% | 18.3
CNc1sc(C(=O)c2cccs2)c(N)c1-c1nc2ccccc2s1 | 1.78µM* | 15.8µM* | -0.7
N#C/C(=C\c1ccc(N2CCOCC2)cc1)c1ccccc1 | ? | -14.8% | .
COCCOC(=O)c1[nH]c2c(c1C)C(=O)CC(c1ccc(N(C)C)cc1)C2 (stereo not given) | 14.1µM* | -6.3% | 2.1
Cc1cc(C(=O)CSc2nnnn2-c2ccc(O)cc2)c(C)n1Cc1ccc2c(c1)OCO2 | -3.9% | -4.3% | 12.5
COc1cccc(C2SCC(=O)N2c2ccc(C)cc2)c1OC (stereo not given) | 14.1µM* | -6.0% | .
Cc1cccc(NC(=O)c2ccccc2NC(=O)C2CCCCC2)c1C | ? | 2.51µM* | -11.9
O=C(c1cccc(S(=O)(=O)N2CCc3ccccc32)c1)N1CCN(c2ccccn2)CC1 | 12.6µM* | . | .
C/C=C(\CS(=O)(=O)c1ccccc1)S(=O)(=O)c1ccccc1 | 8.91µM* | -12.1% | 11.9
O=C(COC(=O)c1ccccc1C(=O)c1ccccc1)NCCc1ccc(Cl)cc1Cl | 4.6% | -8.8% | 8.1
COc1ccccc1CNC(=O)CN1C(=O)CSc2ccc(S(=O)(=O)N3CCCC3)cc21 | -8.0% | . | .
Cc1cc(-c2ccco2)n(-c2ccccc2)n1 | 1.41µM* | 31.6µM* | 5.1
Cc1ccc(C2C(C#N)=C(N)SC(N)=C2C#N)cc1 | 22.4µM* | -16.4% | ?
COc1cc(NC(=O)CCN2CCN(Cc3ccccc3)CC2)cc(OC)c1 | 11.2µM* | -5.9% | 6.6
COC(=O)c1c(Cl)c(Cl)c(C(=O)OC)c(Cl)c1Cl | 11.9% | -11.5% | .
CCOC(=O)c1sc(=S)n(-c2ccccc2)c1N | ? | -24.8% | -7.0
SMILES | ALDH1A1 inh | HPGD block | IMPase cell inh
COc1ccc(NC(=O)CSc2ccc(NC(C)=O)cc2)cc1S(=O)(=O)N1CCCCC1 | -10.3% | 0.9% | .
Cc1noc(C)c1C(=O)N1CCC2(CCN(C(=O)Nc3ccccc3)CC2)CC1 | ? | -8.4% | .
O=C(COC(=O)C1=COCCO1)Nc1ccc(OC(F)F)cc1 | -5.3% | . | .
CCN(CC(=O)NCCc1ccccc1)S(=O)(=O)c1ccc(Br)cc1 | -1.2% | -8.7% | 8.1
O=C(NC1CC1)C1=C[C@@H](C2CCCCC2)C[C@@H](OCCCCO)O1 | -2.1% | . | .
CC(C)CC(=O)Nc1nnc(SCC(=O)Nc2ccc(F)cc2)s1 | 11.3% | . | .
N[C@H](C(=O)O)[C@H]1C[C@H]1C(=O)O | 15.3% | . | .
C=CCNC(=O)NC(=O)COC(=O)/C(C#N)=C/c1ccc(OC)cc1 | 25.1µM* | . | .
O=C(CSc1nnc(NC2CCCCC2)s1)Nc1ccc2c(c1)C(=O)c1ccccc1C2=O | 12.6µM* | . | .
CCOC(=O)/C(C#N)=C/c1c(N2CCN(Cc3ccc4c(c3)OCO4)CC2)nc2c(C)cccn2c1=O | 0.708µM* | . | .
Cc1nnc(NC(=O)c2ccc3ccccc3n2)s1 | -3.9% | . | .
CS(=O)(=O)N1CCC2(CCN(c3ccccc3)CC2)CC1 | 8.0% | -3.1% | .
COC(=O)c1ccccc1NC(=O)Nc1ccc(C(=O)N2CCCC2)cc1 | 1.5% | -20.6% | 1.4
CN(C)c1nnnn1-c1ccc(OC(F)(F)F)cc1 | 9.9% | . | .
Fc1ccccc1C1c2cccn2CCN1C(=S)Nc1ccc(Br)cc1 (stereo not given) | 14.1µM* | . | .
CNC(=O)c1ccc(OCc2ccccc2)c(OC)c1 | 6.6% | -5.4% | 5.3
O=Cc1ccc(Oc2cc(-c3ccccc3)nc(-c3ccccc3)n2)cc1 | 22.4µM* | -7.1% | -5.4
CCn1c(COc2cccc(OC)c2)nnc1SCC(=O)Nc1cccc(OC)c1 | 5.3% | -14.5% | -7.1
COc1ccc(S(=O)(=O)N2CCCN(CC(=O)C(C)(C)C)CC2)cc1 | 20µM* | -10.8% | 2.3
COC(=O)c1ccc(CSc2ncnc3c2nnn3-c2ccc(OC)cc2)o1 | ? | ? | -7.8
O=C(Oc1ccccc1)n1c(=O)oc2ccc(Cl)cc21 | 1.4% | -4.8% | .
O=C(NC1CCCC1)C(c1ccccc1)N(Cc1cccnc1)C(=O)Cc1cccs1 (stereo not given) | -18.5% | . | .
CC(C)C(c1nnnn1C(C)(C)C)N1CCOCC1 (stereo not given) | ? | -7.5% | -11.8
O=C(NCc1ccco1)c1nc2ccccc2s1 | ? | ? | -5.5
O=C(Cc1cccs1)N1CCC(c2nc3c(nnn3Cc3ccccc3Cl)c(=O)[nH]2)CC1 | ? | 15.8µM* | -2.2
SMILES | ALDH1A1 inh | HPGD block | IMPase cell inh
O=C1/C(=C/c2ccc(F)cc2)SC(=S)N1Nc1ncc(C(F)(F)F)cc1Cl | ? | -25.2% | -0.5
COC(=O)CSc1nc2ccc(NC(C)=O)cc2s1 | 11.2% | -1.0% | 2.6
CC1=CC(C)C(/C=N/n2cnnc2)C(C)C1 (stereo not given) | 5.7% | -8.3% | -11.0
CCOc1ccccc1N1C(=O)CC(Nc2ccc(N3CCOCC3)cc2)C1=O (stereo not given) | 7.94µM* | -16.3% | 0.8
COC(=O)CN1C(=S)N(c2ccc(Cl)cc2)C(=O)C1CC(=O)Nc1ccc(Cl)cc1 (stereo not given) | -4.6% | 31.6µM* | 0.6
O=C(O)CSc1c2c(nc3cc(C(=O)N4CCCC4)ccc13)CCCC2 | -4.6% | . | .
CCOC(=O)c1[nH]c(CSc2nnnn2-c2ccccc2C)c(C(=O)OCC)c1C | 3.55µM* | 3.4% | 6.0
COc1ccc(/C=N/NC(=O)c2c(C)nnn2-c2nonc2N)cc1OC | -11.2% | . | .
COC(=O)N1CC=CC1(C)C(=O)O (stereo not given) | 4.5% | -5.9% | .
Cc1ccc(-c2nc3ccsc3c(=O)[nH]2)cc1 | -15.2% | . | .
CCCOC(=O)c1ccc(Oc2cn[nH]c2-c2ccc(OC)cc2O)cc1 | -1.4% | -15.3% | 7.3
O=C(/C=C/c1ccc([N+](=O)[O-])cc1)NCc1ccco1 | -6.8% | -11.0% | 2.8
Cc1cccc(NC(=S)Nc2cccc(C(F)(F)F)c2)n1 | 3.0% | -14.8% | .
O=c1oc(-c2ccc(F)cc2)nc2ccsc12 | 0.1% | -7.6% | 0.5
CCN(CC)[C@@H](C)CN1c2ccccc2Sc2ccccc21 | ? | ? | 14.0[20.6 µM]
C/C(Cl)=C\Cn1c(N2CCCCCC2)nc2c1c(=O)n(C)c(=O)n2C | 3.55µM* | 4.4% | 14.4

From PubChem
